Screening results as filed in PubChem.
Compounds with a hit are over-represented: about 1.3% of the library has one in this group of screens.
LAP4 TOR yeast – modulators of LAP4-GFP expression in yeast, primary screen, S. cerevisiae, multiplex flow cytometry, MLPCN library | 3 h; median GFP as percent of DMSO wells | GFP response vs DMSO, % at 10 µM | actives 0.34% (n = 320,000);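 active = GFP response vs DMSO above a set limit, about the screen mean plus 3 SD, cut at about 150% in these data; inconclusive = under 70 cell events counted for the yeast strain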
RPL19A-GFP yeast – RPL19A-GFP expression modulators in yeast, primary screen, cell-based, S. cerevisiae, multiplex flow cytometry, MLPCN; percent response vs DMSO, % at 10 µM; actives 0.3% (n = 330,000); S. cerevisiae RPL19A-GFP strain, 3 h; active compounds read low; AID 2025, 2009;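 active = percent response vs DMSO below 50%; inconclusive = fewer than 70 events counted for the yeast strain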;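 note: median channel GFP fluorescence of the barcoded RPL19A-GFP strain; ratio of sample median GFP to plate DMSO average so 100% = DMSO; lower means less RPL19A-GFP as with rapamycin TOR inhibition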
Efflux pump inh – inhibitors of Candida efflux pumps in yeast, primary screen, S. cerevisiae, Nile Red, multiplex; S. cerevisiae Candida pump triplex; inhibition, % at 10 µM; actives 0.44% (n = 330,000); AID 485275, 2010;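 active = plate passing quality check with inhibition over a set limit, or well fluorescence over plate mean plus 4 SD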;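 note: Nile Red retained in pooled yeast measured as flow cytometry median fluorescence; 0% = buffer negative control and 100% = Enniatin B positive control; higher means more Nile Red kept so more efflux inhibition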
AGP1-GFP MLPCN – modulators of AGP1-GFP expression in yeast TOR pathway, primary screen, cell-based, multiplex flow cytometry, S. cerevisiae, MLPCN library; 3 h; GFP as percent of DMSO wells; GFP response vs DMSO, % at 10 µM; actives 0.02% (n = 320,000); AID 2066, 2009;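 active = GFP response relative to DMSO above a set limit, near screen average plus 3 SD, cut at about 150% in these data; inconclusive = fewer than 70 cells counted for the yeast strain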;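 note: median GFP channel fluorescence of the gated AGP1 strain per well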
MEP2-GFP yeast – modulators of MEP2-GFP levels in yeast, primary screen, S. cerevisiae, multiplex flow cytometry, MLPCN library; S. cerevisiae MEP2-GFP strain, 3 h; 100% = DMSO control level; GFP response vs DMSO, % at 10 µM; actives 0.51% (n = 330,000); AID 2016, 2009;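 active = GFP response versus DMSO above a set limit, roughly screen mean plus 3 SD, cut at about 180% in these data; inconclusive = fewer than 70 cells counted for a yeast strain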;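 note: median GFP fluorescence of the barcode-gated MEP2-GFP cells per well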
CIT2 TOR yeast – modulators of CIT2-GFP expression in yeast, primary screen, S. cerevisiae, GFP fusion, multiplex flow cytometry, MLPCN library; S. cerevisiae CIT2-GFP strain, 3 h; 100 means same as DMSO wells; actives 0.065% (n = 320,000); GFP response vs DMSO, % at 10 µM;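 active = GFP response relative to DMSO above a set limit, near the screen mean plus 3 SD, cut at about 150% in these data; inconclusive = Fewer than 70 cells measured for a yeast strain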;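 note: ratio of well median GFP fluorescence to mean of DMSO wells on the plate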
* hit, by the source's call; ? = inconclusive; · = not tested or not shown; ! = not confirmed by another sample; [ ] = another dose, or the depositor's remark.

SMILES	LAP4 TOR yeast	RPL19A-GFP yeast	Efflux pump inh	AGP1-GFP MLPCN	MEP2-GFP yeast	CIT2 TOR yeast
CC(C)CC1NC(=O)N(CC(=O)Nc2cc([N+](=O)[O-])ccc2F)C1=O (stereo not given)	101	99	0	95	105	100
COc1ccc(CCN2C(=NC(=O)CC(C)C)SC3CS(=O)(=O)CC32)cc1OC (stereo not given)	98	95	0	96	101	95
CCOC(=O)Cn1cc(C(=O)C(=O)N2CCOCC2)c2ccccc21	94	103	0	104	99	109
C#CCOCCOCCOCCNc1nc(N2CCN(C(=O)[C@H](CCCCN)n3cc([C@@H](N)CC(C)C)nn3)CC2)nc(N2CCN(C(=O)[C@H](Cc3ccc(O)cc3)n3cc([C@@H](N)CC(C)C)nn3)CC2)n1	113	100	0	94	92	99
CC(=O)c1cc(NC(=O)c2ccc(C)cc2)c(=O)oc1C	166*	79	0	·	86	74
O=C(c1cncc(Br)c1)N1CCN(S(=O)(=O)c2ccccc2C(F)(F)F)CC1	112	109	0	102	111	108
O=C(c1ccc(Br)cc1)N(Cc1ccco1)C1CCS(=O)(=O)C1 (stereo not given)	88	20*[may fluoresce violet]	0	?	161	?
COc1ccc(CCNC2CC(=O)N(CCc3ccccc3)C2=O)cc1 (stereo not given)	95	100	0	105	102	99
COC(=O)C(Cc1ccc(O)cc1)NC(=O)CCc1ccco1 (stereo not given)	?	18*[may fluoresce violet]	0	?	?	?
COC(=O)C(Cc1ccc(O)cc1)NC(=O)c1ccc2c(c1)OCCO2 (stereo not given)	67	39*[may fluoresce violet]	0	?	237*[may fluoresce violet]	?
COc1ccccc1N1CCN(C(=O)C(Sc2ccccc2)c2ccccc2)CC1 (stereo not given)	93	40*[may fluoresce violet]	0	·	261*[may fluoresce violet]	?
O=C(Oc1ccccc1)c1ccc(NC(=O)c2ccco2)cc1	89	100	0	89	95	93
CCCCNC(=O)c1cc2c(=O)n3cccc(C)c3nc2n(CCN2CCOCC2)c1=N	75	43*[may fluoresce violet]	0	?	231*[may fluoresce violet]	?
Cc1ccccc1S(=O)(=O)Cc1ccc(C(=O)NCCCN2CCCC(C)C2)o1 (stereo not given)	93	96	0	95	101	97
CCCc1cc(NCC2CCCO2)n2c(nc3ccccc32)c1C#N (stereo not given)	125	30*[may fluoresce violet]	0	·	537*[may fluoresce violet]	?
COc1ccc(-c2cc(C(F)F)n3ncc(C(=O)N4CCN(C(=O)c5ccco5)CC4)c3n2)cc1	98	101	0.8*	98	106	87
CC(C)(C)OC(=O)n1cc(/C=N/NC(=O)c2ccco2)c2ccccc21	118	98	0	119	117	154*[may fluoresce green]
Cc1[nH]c(C)c(S(=O)(=O)NCc2ccc(F)cc2)c1C(=O)N1CCCC1	120	47*[may fluoresce violet]	1	?	438*[may fluoresce violet]	?
O=C(NCc1ccccc1)/C(=C/c1ccc([N+](=O)[O-])cc1)NC(=O)c1ccco1	90	102	0	94	106	97
CC(=O)NC1(C(F)(F)F)C(=O)Nc2c1c(=O)[nH]c(=O)n2CCc1ccccc1 (stereo not given)	98	51	0	29	176*	83
COc1ncnc2c1oc1nc(C(C)C)c3c(c12)CC(C)(C)OC3	89	44*[may fluoresce violet]	0	28	531*[may fluoresce violet]	·
O=C(NCC(c1cccnc1)N1CCOCC1)Nc1ccccc1 (stereo not given)	78	23*[may fluoresce violet]	0	?	189*[may fluoresce violet]	?
COc1ccc(CN2C(=O)c3cccnc3C2=O)cc1S(=O)(=O)N1CCOc2ccccc21	110	45*[may fluoresce violet]	1	?	334*[may fluoresce violet]	?
Cc1cccc(NC(=O)CN2C(=O)NC(C)(c3ccc4c(c3)OCO4)C2=O)c1 (stereo not given)	72	20*[may fluoresce violet]	0	19	289*[may fluoresce violet]	?
COCCn1c(=N)c(C(=O)NCc2ccco2)cc2c(=O)n3ccccc3nc21	107	61	0	66	573*	94
SMILES	LAP4 TOR yeast	RPL19A-GFP yeast	Efflux pump inh	AGP1-GFP MLPCN	MEP2-GFP yeast	CIT2 TOR yeast
COCCCN1C(=O)C2C(C(=O)Nc3cc(C)cc(C)c3)C3C=CC2(O3)C1C(=O)NC1CCCCC1 (stereo not given)	88	63	0	57	217*	86
Cc1nn(C(=O)c2ccco2)c(C)c1Sc1ccccc1	87	·	0	47	176*	108
CCC1CN(C(=O)N2CCC(C(=O)NCCc3ccccc3)CC2)c2ccccc2O1 (stereo not given)	?	?	0	?	?	?
COc1ccc(NC(=O)C2C3C=CC(C3)C2C(=O)NCc2ccco2)c(OC)c1 (stereo not given)	95	63	0	27	195*	102
CCOC(=O)N1CCN(C(=O)CCc2ccc(S(=O)(=O)NCCc3ccccc3)cc2)CC1	161*	108	0	108	193*	153*
C=CCNC(=O)C(C)Sc1ccc(Cl)cc1 (stereo not given)	101	100	0	106	97	95
CC1CCCCN1C(=O)COC(=O)C1CCN(S(=O)(=O)c2ccc3c(c2)OCCO3)CC1 (stereo not given)	103	98	0	108	96	82
CCOC(=O)c1c(NC(=O)C2CCCCC2)sc2c1CCN(C(C)C)C2	102	102	0	106	101	107
COc1cc(C2CC(c3cccnc3)=NN2c2ccc(F)cc2)cc(OC)c1OC (stereo not given)	120	112	0	101	151	159*
Cc1c(C)c2cc(Cl)c(O)c(CN(C)C)c2oc1=O	94	67	0	23	129	?
CCCCC1(C)OC(=O)C(=Cc2ccc(-c3ccc(Cl)c(C(=O)O)c3)o2)C(=O)O1 (stereo not given)	98	89	0	88	84	90
COC(=O)c1c(C(=O)OC)c(-c2ccccc2)n2c1CS(=O)C2 (stereo not given)	100	41*[may fluoresce violet]	0	?	355*[may fluoresce violet]	?
C#CCOCCOCCOCCNc1nc(N2CCN(C(=O)CCCCCCCCCCNC(=O)[C@@H](CCC(=O)O)n3cc(CCCCCN)nn3)CC2)nc(N2CCN(C(=O)CCCCCCCCCCNC(=O)[C@H](CO)n3cc(CCCCCN)nn3)CC2)n1	138	93	0	88	95	88
